PubChem BioAssay AID1851 (National Center for Advancing Translational Sciences (NCATS), 2009)
In all, about 16,000 compounds went through this assay and about 5,700 (36%) were called active. About 24% were inconclusive and are not listed. This is one part of the list. A number with no mark means an inactive call. The call rests on the fitted dose curve; in most records, active means well fitted curve in the direction sought with a large enough effect; inconclusive means small, poorly fitted or top-dose-only effect, or effect the other way; inactive means no such curve, though single readings can be large or run the other way.

target: Cytochrome P450 1A2 (Homo sapiens) (UniProt P05177); assay: Cytochrome panel assay with activity outcomes; conditions: recombinant CYP, pro-luciferin dealkylation, luminescence, p450-cyp1a2; series mostly up to 57.1 µM
On the % scale 0 is the no-effect control and ±100 the full control effect.

Chain of Cytochrome P450 1A2 (Homo sapiens) (P05177 whole entry, looked up): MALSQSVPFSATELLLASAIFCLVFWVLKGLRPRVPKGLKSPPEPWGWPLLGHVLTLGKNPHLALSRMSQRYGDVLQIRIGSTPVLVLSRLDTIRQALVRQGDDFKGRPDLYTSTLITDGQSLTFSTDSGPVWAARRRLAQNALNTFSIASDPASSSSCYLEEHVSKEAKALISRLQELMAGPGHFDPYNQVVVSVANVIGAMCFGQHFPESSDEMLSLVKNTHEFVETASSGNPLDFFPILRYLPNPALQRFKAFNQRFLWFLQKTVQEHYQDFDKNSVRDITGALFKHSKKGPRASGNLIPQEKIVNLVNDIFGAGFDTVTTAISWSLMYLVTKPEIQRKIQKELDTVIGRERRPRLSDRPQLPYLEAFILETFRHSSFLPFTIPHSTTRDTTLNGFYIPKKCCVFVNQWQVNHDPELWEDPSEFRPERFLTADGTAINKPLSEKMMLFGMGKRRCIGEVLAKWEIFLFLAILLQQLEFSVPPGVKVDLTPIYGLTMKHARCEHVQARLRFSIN

SMILES | AC50 | activity, negative = inhibition
CCCN(CCC)S(=O)(=O)c1ccc(C(=O)O)cc1 | inactive | 
NS(=O)(=O)c1cc2c(cc1Cl)N[C@@H]([C@@H]1C[C@@H]3C=C[C@H]1C3)NS2(=O)=O | inactive | 
CN1CCN(CCCBr)CC1 |  | -20.9% [at 11.4 µM]
C[N+]1(C)CCC(=C(c2ccccc2)c2ccccc2)CC1 | inactive | 
COCCNc1ncnc2ccc(-c3cccc(NS(C)(=O)=O)c3)cc12 | 0.794 µM (active) | 
CN(C)c1ncc2nc(-c3ccc(F)cc3)c(=O)n(Cc3ccc(F)cc3)c2n1 | inactive | 
C=CC1=C(C(=O)O)N2C(=O)[C@@H](NC(=O)/C(=N\OCC(=O)O)c3csc(N)n3)[C@@H]2SC1 |  | 1.89% [at 25.6 µM]
CCOC(=O)CCN1C(=O)[C@H]2[C@H]3[C@H](O)[C@H](O)C/C(=N/OCC(C)C)[C@@H]3CC[C@@H]2C1=O |  | -8.45% [at 11.4 µM]
CCN(CC)CCc1nc(-c2ccccc2)no1 | 5.01 µM (active) | 
CC1(C)O[C@@H]2C[C@H]3[C@H]4C[C@H](F)C5=CC(=O)CC[C@]5(C)[C@@H]4[C@H](O)C[C@]3(C)[C@]2(C(=O)CO)O1 | inactive | 
O=C(Nc1c(C(=O)N2CCCCC2)cnn1-c1ccccc1)c1ccco1 | inactive | 
O=C(Cc1ccc2c(c1)CCCC2)Nc1ccccc1Br | 11.2 µM (active) | 
COc1cc2ccccc2cc1C(=O)Nc1ccc(S(=O)(=O)Nc2cc(C)on2)cc1 | 25.1 µM (active) | 
C=CC[C@@H]1C=C[C@@H](O/N=C(/C)CCC(=O)OC[C@@H]2O[C@H](C#Cc3ccccc3)C=C[C@@H]2Oc2ccc(C)cc2)[C@@H](CO)O1 |  | 4% [at 11.4 µM]
CCOC(=O)N1CCN(C(=O)c2cnc3n(c2=O)CCS3)CC1 | inactive | 
CCCNC(=O)OC[C@@H]1O[C@H](CCO/N=C\C[C@H]2C=C[C@H](OC(C)=O)[C@@H](COC(C)=O)O2)C=C[C@@H]1Oc1ccc(OC)cc1 |  | -4.67% [at 11.4 µM]
CC(C)(C)NS(=O)(=O)c1ccc(NC(=O)C(Sc2ccccc2)c2ccccc2)cc1 (stereo not drawn) | inactive | 
COC(=O)c1cc(NC(=O)CC2NC3CCCCC3NC2=O)cc(C(=O)OC)c1 (stereo not drawn) | inactive | 
COCC(=O)N1CCC2(CC1)CN(C(=O)Nc1cccc(F)c1)C2 | inactive | 
COc1ccc(NC(=O)N2CC[C@@]3(CCCNC3)C2)cc1 | inactive | 
COc1ccc(COC(=O)N/N=C2/C[C@@H](O)[C@@H](O)[C@@H]3[C@@H]4C(=O)N(c5cccc(Oc6ccccc6)c5)C(=O)[C@H]4CC[C@H]23)cc1 |  | 3.29% [at 11.4 µM]
COc1ccc(CNC(=O)C(c2ccc(C)cc2)N(Cc2cccs2)C(=O)c2ccc3c(c2)OCCO3)cc1 (stereo not drawn) | inactive | 
Cc1cccc(C)c1NC(=O)CS(=O)CC(=O)Nc1ccc(F)cc1F (stereo not drawn) | inactive | 
Cc1nn(-c2nc3ccccc3[nH]2)c(N)c1-c1ccc(Cl)cc1 | 5.62 µM (active) | 

SMILES | AC50 | activity, negative = inhibition
COC(=O)N1CCC2(CC1)CCN(c1cccc(-c3ccccc3)c1)CC2 | inactive | 
CC(O)(P(=O)(O)O)P(=O)(O)O | inactive | 
CCOc1cc(C#N)c(NC(=O)c2cccnc2)cc1OCC | 20 µM (active) | 
CCC/C=C(\CCC)C(NS(=O)(=O)c1ccc(C(F)(F)F)cc1)c1ccc(C(=O)OC)cc1 (stereo not drawn) | inactive | 
O=c1oc2cc(N=Cc3ccc4c(c3)OCO4)ccc2c2ccccc12 | 0.00794 µM (active) | 
Cc1ccc(-n2ncc3c2ncn2nc(-c4ccco4)nc32)c(C)c1 | inactive | 
COc1ccccc1-c1nccc(NCc2cccnc2)n1 | 0.2 µM (active) | 
CC(=O)c1ccc(S(=O)(=O)NC(=O)NC2CCCCC2)cc1 |  | -6.56% [at 25.6 µM]
Cc1ccc(C(=O)c2ccc(CC(=O)O)n2C)cc1 | inactive | 
Cn1c(=O)c(-c2ccccc2)nc2cnc(N3CCNCC3)nc21 | 12.6 µM (active) | 
O=C(CCCCn1c(=S)[nH]c2ccsc2c1=O)NCc1ccco1 | 1.26 µM (active) | 
O=C(NC(=S)Nc1cccc(Cl)c1N1CCCCC1)c1ccco1 | 12.6 µM (active) | 
Cn1c(-c2ccccc2)cnc1N | 17.8 µM (active) | 
Cc1cc(C)c2nc(-c3ccccn3)cc(C(=O)Nc3ccc(S(=O)(=O)Nc4cc(C)on4)cc3)c2c1 | inactive | 
COc1ccc(Oc2ncc3nc(-c4cn(C)c5ccccc45)c(=O)n(C4CC4)c3n2)cc1 | 12.6 µM (active) | 
C=CCn1c(SCC(=O)N2CCc3ccccc3C2)nc2ccccc2c1=O | 8.91 µM (active) | 
CC(C)CO[C@H](c1ccc2c(c1)OCO2)[C@H](C)Br | 0.631 µM (active) | 
CC1CCN(C(=O)CN(C)S(=O)(=O)c2cccc3nsnc23)CC1 | inactive | 
O=C(N/N=C/C1C(c2ccccc2)C1(Cl)Cl)c1cccc(Br)c1 (stereo not drawn) | 2 µM (active) | 
CC(=O)Nc1ccc2c(c1)C(=Nc1ccc(C(=O)O)cc1)c1ccccc1-2 | 0.316 µM (active) | 
COc1ccc(CNc2ncnc3ccc(-c4cccc(C#N)c4)cc23)c(OC)c1 | 3.16 µM (active) | 
COc1ccc(N2CCN(Cc3nc4c(c(=O)n(C)c(=O)n4C)n3CC(C)=O)CC2)cc1 | inactive | 
CC(=O)[C@H]1CC[C@@H]2[C@H]3CC=C4C[C@@H](O)CC[C@]4(C)[C@H]3CC[C@]12C | inactive | 
Cc1ccc(NNS(=O)(=O)c2ccc(C)cc2)cc1 | 2.82 µM (active) | 

SMILES | AC50 | activity, negative = inhibition
C=CCOc1ccc(CNC(C)(C)CO)cc1OCC | inactive | 
C#CCN(C)Cc1ccccc1 | inactive | 
CN(C)c1ccc(-c2nc(Nc3ccncc3)c3ccccc3n2)cc1 | 0.501 µM (active) | 
O=C(NCC1CCCO1)C(c1cccnc1)N(C(=O)Cc1cccs1)c1ccccc1 (stereo not drawn) | 12.6 µM (active) | 
Cc1noc(NS(=O)(=O)c2ccc(N/C=C\C(=O)c3ccc4c(c3)OCO4)cc2)c1C | inactive | 
Cc1cccc(N/C(=N\S(=O)(=O)c2ccccc2)C(F)(F)F)c1 | 14.1 µM (active) | 
CC(C)c1ccc(Cn2ccc3c4c(N)nc(NC5CC5)nc4ccc32)cc1 | 1.58 µM (active) | 
C/C(=N\Nc1ccc([N+](=O)[O-])cc1)c1cccc(N)c1 | 1.26 µM (active) | 
Cc1cnc(CNc2ncncc2-c2ccc3c(c2)OCO3)cn1 | 2 µM (active) | 
Cc1[nH]c2ccccc2c1-c1cc(-c2cc(-c3c(C)[nH]c4ccccc34)on2)no1 | 0.398 µM (active) | 
CCOC(=O)c1c(C)[nH]c(C(=O)OCC(=O)NC2CCS(=O)(=O)C2)c1C (stereo not drawn) | 12.6 µM (active) | 
CN1[C@@H]2CC[C@H]1CC(OC(c1ccccc1)c1ccccc1)C2 (stereo partly drawn) | inactive | 
COc1ccc(NC(=O)N2CCCC3(CCN(C(=O)c4cc(C(F)(F)F)cc(C(F)(F)F)c4)CC3)C2)cc1 | inactive | 
O=C(c1ccc(C(F)(F)F)cc1)c1c[nH]c(C(=O)NCCCn2ccnc2)c1 | 2 µM (active) | 
Nc1c2c(=O)oc(-c3ccccc3)cc2nn1-c1ccccc1 | 2.24 µM (active) | 
CC(C)NC(=O)CC(=O)N/N=C/c1ccc(Br)cc1 | 1.41 µM (active) | 
Cc1noc(C)c1-c1ccc2ncnc(N(C)Cc3ccco3)c2c1 | 2.51 µM (active) | 
CCOC(=O)c1cnc(N(C)C)nc1SC(=N)N |  | -22.6% [at 2.29 µM]
O=C1Nc2ccc(F)cc2C12SCCS2 | 15.8 µM (active) | 
O=C(O)/C=C(/C(=O)O)[C@]12CCN3CC4=CCO[C@@H]5CC(=O)N[C@@H]1[C@H]5[C@H]4C[C@H]32 |  | -15% [at 2.29 µM]
CCC(=O)N1CCN(C(=O)c2ccccc2)CC1 | inactive | 
CCCCCN(CCCCC)C(=O)[C@H](CCC(=O)O)NC(=O)c1ccc(Cl)c(Cl)c1 | inactive | 
CCCN1CC=C2C(C#N)=C(N)C(C#N)(C#N)C(c3cc(OC)ccc3OC)C2C1 (stereo not drawn) | 31.6 µM (active) | 
Cc1nc2cnc(N(C)C)nc2n(-c2ccccc2)c1=O | 2 µM (active) | 

SMILES | AC50 | activity, negative = inhibition
O=c1c(-c2cccc(Cl)c2)nc2cncnc2n1Cc1ccccc1Cl | 2 µM (active) | 
Cc1cc(C)cc(N2C(=O)CC(Sc3nnnn3-c3ccccc3)C2=O)c1 (stereo not drawn) | inactive | 
CN(CCc1ccccn1)c1ccc2c(c1)C(=O)c1ccccc1-2 | 0.158 µM (active) | 
COc1cccc(-c2cc(C(F)(F)F)nc(N3CCOCC3)n2)c1 | 0.794 µM (active) | 
c1ccc(CCc2nc(-c3ccccc3)no2)cc1 | 2.82 µM (active) | 
O=c1[nH]c(=O)n([C@@H]2C[C@H](O)[C@H](CO)O2)cc1I |  | 10.8% [at 25.6 µM]
Cc1ccc(N2CC(C(=O)Nc3cc(C)on3)CC2=O)cc1 (stereo not drawn) | inactive | 
CCOC(=O)C1=C(C)C(c2ccccc2OC)NC(=S)N1 (stereo not drawn) | inactive | 
O=C(N/N=C/c1cccc(F)c1)c1csc2c1CCCC2 | 4.47 µM (active) | 
NNC(=O)c1ccc[n+](CCc2ccccc2)c1 |  | -20.6% [at 11.4 µM]
COc1ccc(CCN2C(=O)C(Oc3ccccc3C)C2c2ccc3c(c2)OCO3)cc1OC (stereo not drawn) | inactive | 
O=C1CC(N2CCOCC2)C(=O)N1c1cccc(Cl)c1 (stereo not drawn) | inactive | 
CCOC(=O)c1c(C)oc2c1c(C=NC1CCS(=O)(=O)C1)c(O)c1ccccc12 (stereo not drawn) | 1.26 µM (active) | 
CCSc1nc2c(c(=O)[nH]1)C(c1ccncc1)C(C(=O)OC(C)C)=C(C)N2 (stereo not drawn) | 15.8 µM (active) | 
COC(=O)[C@H](Cc1ccccc1)NC(=O)N1CCN(Cc2ccccc2)CC1 | inactive | 
CN(Cc1ccco1)c1ncnc2ccc(-c3cccnc3)cc12 | 0.316 µM (active) | 
Cc1ccc(NC2c3ncccc3C(=O)N2Cc2ccc(F)cc2)cc1 (stereo not drawn) | 11.2 µM (active) | 
CC1(C)Cc2ccccc2C(NNC(=O)c2ccncc2)=N1 | 10 µM (active) | 
COc1ccc(/C=N/N(C(C)=O)c2nc(-c3ccc(C)cc3)cs2)cc1 | 1.58 µM (active) | 
O=C(Nc1cc(Sc2ccccn2)cc([N+](=O)[O-])c1)c1ccc(Cl)cc1 | 2.51 µM (active) | 
CC1(C)OC(=O)N(Cc2ccco2)C1(C)O (stereo not drawn) | inactive | 
